Holding throughout (assay): NCI-60 one-dose screen, 48 h (100 = growth as untreated, 0 = no growth, -100 = all killed)
Experiment [1] concerns HCT-15 colon. The settings on record: 10 µM unless noted.
The test system of experiment [2] is HT29 colon. The settings on record: 10 µM unless noted.
For experiment [3], the system named is SNB-75 CNS. The settings on record: 10 µM unless noted.
In experiment [4] the test system is SNB-19 CNS. The following applies: 10 µM unless noted.
Experiment [5] relates to U251 CNS. The following applies: 10 µM unless noted.
The test system of experiment [6] is PC-3 prostate. The following applies: 10 µM unless noted.
Experiment [7] has as its system SK-MEL-5 melanoma. The settings on record: 10 µM unless noted.
The subject of experiment [8] is UACC-62 melanoma.
For experiment [9], the system named is LOX IMVI melanoma. The settings on record: 10 µM unless noted.
Experiment [10] relates to SK-MEL-28 melanoma. The settings on record: 10 µM unless noted.
Experiment [11] deals with SK-MEL-2 melanoma. The following applies: 10 µM unless noted.
The test system of experiment [12] is EKVX NSCLC. The settings on record: 10 µM unless noted.
Experiment [13] concerns SN12C renal. The settings on record: 10 µM unless noted.
In experiment [14] the test system is UO-31 renal. The settings on record: 10 µM unless noted.
For experiment [15], the system named is TK-10 renal.
Experiment [16] relates to ACHN renal. The settings on record: 10 µM unless noted.
Experiment [17] relates to CAKI-1 renal. The settings on record: 10 µM unless noted.
Experiment [18] deals with A498 renal. The following applies: 10 µM unless noted.
For experiment [19], the system named is CCRF-CEM leukemia. The settings on record: 10 µM unless noted.
Experiment [20] has as its system MOLT-4 leukemia. The settings on record: 10 µM unless noted.

“And” between values parts separate entries of the source, which are not always exact repeats. Equal entries are not always repeated. This is part of a sample that, as a whole, favours compounds with a hit. Of some 83,000 tested, about 20% had one in any assay.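 A percent growth of 40 corresponds to 60% growth inhibition; 0 means no net growth; -100 means all cells died. Active threshold: below 10.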 The source made the active and inactive calls.

As for `CCN1C(=S)N(CC)C2C1NC(=S)N2/N=C/C=C/c1ccccc1` (configuration not stated), the growth in experiment [1] is 26.5% (inactive); in experiment [2], 5.26% (active); in experiment [3], -21.6% (active); in experiment [4], 31.4% (inactive); in experiment [5] it was 27.7% (inactive); in experiment [6] it was 36.5% (inactive). Besides, the growth was 25% (inactive) in [7]; 24.5% (inactive) in experiment [8] (10 µM unless noted); 37.6% (inactive) in experiment [9]; 53.6% (inactive) in experiment [10]; 46.7% (inactive) in experiment [11]; 62.5% (inactive) in experiment [12]. The growth is 40.8% (inactive) in [13]; 40% (inactive) in experiment [14]; 69.2% (inactive) in [15] (10 µM unless noted); 39.3% (inactive) in [16]; 30.4% (inactive) in [17]; 0.507% (active) in [18]. Also, the growth is 14.7% (inactive) in experiment [19] and 26.4% (inactive) in experiment [20].
Turning to `O=C1C(c2c[nH]c3ccccc23)=C(c2coc3cc(Br)ccc23)C(=O)N1O`, the growth in [1] is 97.2% (inactive); in experiment [2] it was 103% (inactive); in experiment [3], 65.4% (inactive); in experiment [4] it was 103% (inactive); in experiment [5] it was 101% (inactive); in experiment [6], 89.6% (inactive). Further, the growth in experiment [7] was 97.2% (inactive); in experiment [8] (10 µM unless noted), 84.7% (inactive); in experiment [9] it was 62.2% (inactive); in experiment [10], 111% (inactive); in experiment [11], 97.4% (inactive); in [12] it was 84.3% (inactive). The growth in [13] was 97.9% (inactive); in experiment [14] it was 73.4% (inactive); in [15] (10 µM unless noted), 137% (inactive); in experiment [16], 110% (inactive); in experiment [17], 100% (inactive); in experiment [18] it was 54.4% (inactive). Moreover, the growth in [19] was 89.4% (inactive); in [20], 98.9% (inactive).
`CNC(=O)c1cc(Oc2ccc3nc(NC(=O)Nc4ccc(C(F)(F)F)cc4)sc3c2)ccn1`: the growth in [1] is 54.2% (inactive); in experiment [2] it was 78.4% (inactive); in experiment [3], 29.1% (inactive); in [4], 79.3% (inactive); in experiment [5], 22.4% (inactive); in experiment [6], 58.8% (inactive). Also, the growth in [7] was 56.9% (inactive); in experiment [8] (10 µM unless noted) it was 56% (inactive); in experiment [9], 48.1% (inactive); in [10], 68.9% (inactive); in experiment [11], 92.9% (inactive); in experiment [12] it was 53.5% (inactive). In addition, the growth was 71.1% (inactive) in [13]; 65% (inactive) in [14]; 55.3% (inactive) in [15] (10 µM unless noted); 73.4% (inactive) in experiment [16]; 92% (inactive) in experiment [17]; 98.8% (inactive) in [18]. Further, the growth in [19] is 68.1% (inactive); in experiment [20] it was 73.3% (inactive).
For the compound `COc1ccc(/C=N/NC(=O)CN2CCN(c3cc4c(cc3F)c(=O)c(C(=O)O)cn4C3CC3)CC2)cc1O`, the growth in [1] was 109% (inactive); in experiment [2], 96.1% (inactive); in experiment [3] it was 106% (inactive); in experiment [4], 94.4% (inactive); in [5], 95.3% (inactive); in [6], 93% (inactive). Besides, the growth in experiment [7] is 89.8% (inactive); in [8] (10 µM unless noted), 97.6% (inactive); in experiment [9], 97.9% (inactive); in experiment [10] it was 109% (inactive); in [11], 94.1% (inactive); in experiment [12], 112% (inactive). Further, the growth in experiment [13] is 99.1% (inactive); in experiment [14], 94.6% (inactive); in experiment [15] (10 µM unless noted), 89.6% (inactive); in [16] it was 106% (inactive); in [17], 111% (inactive); in experiment [18] it was 104% (inactive). In addition, the growth in experiment [19] was 92.7% (inactive); in experiment [20], 82.7% (inactive).
Take `O=C(CC1(O)C(=O)Nc2ccc(Br)cc21)c1ccc(Cl)cc1` (configuration not stated): the growth in experiment [1] is 109% (inactive); in experiment [2], 97.8% (inactive); in experiment [3] it was 81.8% (inactive); in experiment [4], 107% (inactive); in [5] it was 94.6% (inactive); in [6], 81.6% (inactive). Besides, the growth in experiment [7] is 96.8% (inactive); in experiment [8] (10 µM unless noted), 98.1% (inactive); in experiment [9] it was 99.3% (inactive); in experiment [10] it was 120% (inactive); in [11], 97.2% (inactive); in [12] it was 93.8% (inactive). Further, the growth in experiment [13] was 102% (inactive); in experiment [14] it was 75.9% (inactive); in experiment [15] (10 µM unless noted), 123% (inactive); in experiment [16] it was 113% (inactive); in experiment [17], 98.9% (inactive); in [18], 97.7% (inactive). Further, the growth in [19] was 103% (inactive); in experiment [20] it was 101% (inactive).
With `COC(=O)N/N=C/c1c[n+]([O-])c2ccccc2[n+]1[O-]`, the growth in experiment [1] was 106% (inactive); in experiment [2], 106% (inactive); in experiment [3], 100% (inactive); in [4] it was 104% (inactive); in [5] it was 96.6% (inactive); in [6] it was 86% (inactive). Also, the growth in experiment [7] was 114% (inactive); in experiment [8] (10 µM unless noted), 101% (inactive); in experiment [9], 97.7% (inactive); in [10] it was 105% (inactive); in [11], 112% (inactive); in [12], 100% (inactive). For the same compound, the growth in [13] is 99.6% (inactive); in [14], 86.6% (inactive); in experiment [15] (10 µM unless noted), 119% (inactive); in experiment [16], 100% (inactive); in experiment [17] it was 89.1% (inactive); in experiment [18], 98% (inactive). The growth is 94% (inactive) in experiment [19] and 104% (inactive) in [20].
In the case of `Cc1cc(N2CCCCC2)nc(NCc2cc(Nc3ccnc4cc(Cl)ccc34)ccc2F)n1`, the growth was -55.1% (active) in [1]; -58.4% (active) in experiment [2]; -37.1% (active) in experiment [3]; 40.9% (inactive) in [4]; -90.9% (active) in experiment [5]; 17.4% (inactive) in [6]. In addition, the growth in experiment [7] was -96.3% (active); in [8] (10 µM unless noted) it was -80.7% (active); in experiment [9], -79.2% (active); in experiment [10], -73.8% (active); in experiment [11], -42.7% (active); in experiment [12] it was 38.6% (inactive). Further, the growth was -71% (active) in experiment [13]; -46.9% (active) in experiment [14]; -21.5% (active) in experiment [15] (10 µM unless noted); -82% (active) in experiment [16]; 19.1% (inactive) in experiment [17]; -17.3% (active) in [18]. Besides, the results for the growth in experiment [19] and in experiment [20] were -19.2% (active) and -24.8% (active), respectively.
Turning to `CC[C@]12CN3CCc4c([nH]c5ccccc45)[C@@](C(=O)OC)(c4cc5c(cc4OC)N(C)[C@H]4[C@@](O)(C(=O)OC)[C@H](OC(C)=O)[C@]6(CC)C=CCN7CC[C@]54[C@@H]76)CC(C3)[C@H]1O2` (some centres not stated), the growth is 29% (inactive) in [1]; 2.74% (active) in [2]; -2.51% (active) in experiment [3]; 26.9% (inactive) in [4]; 16% (inactive) in [5]; 15.5% (inactive) in experiment [6]. For the same compound, the growth in experiment [7] is -26.4% (active); in experiment [8] (10 µM), 26.6% (inactive); in experiment [8] (100 µM) it was 94.4% (inactive) and -98.3% (active); in experiment [9] it was 19.5% (inactive); in experiment [10] it was 60.2% (inactive); in experiment [11], 31% (inactive). The growth in [12] was 28.4% (inactive); in experiment [13] it was 29.1% (inactive); in experiment [14], 32.8% (inactive); in [15] (10 µM), 27.6% (inactive); in experiment [15] (100 µM), 88% (inactive) and -96.5% (active); in [16] it was 40.5% (inactive). The growth in experiment [17] is 38.9% (inactive); in experiment [18], -12.3% (active); in experiment [19], 5.37% (active); in experiment [20] it was 25.7% (inactive).
